ssDAF-12 act = activates DAF-12 receptor from parasite S. stercoralis; hit rate 1% among 370,000; HEK293 ssDAF-12/GRIP1 lit1-tk-luc reporter, luminescence; % of 3 µM dafachronic acid response; AID 652126; activation, % at 6.8 µM;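 active = activation above the mean over all tested compounds plus 3 SD, cut at about 0.9% in these data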;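 also: 0% = DMSO-only wells and 100% = 3 µM delta7-dafachronic acid wells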
DAX1 inh-1 = inhibitors of DAX1 repression of SF-1 activated StAR promoter | AID 652010 | hit rate 1.1% among 370,000 | HEK293T StAR-luciferase reporter, SF-1/DAX-1 repression relief | inhibition, % at 6.8 µM;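 active = inhibition above the mean over all tested compounds plus 3 SD, cut at about 3.6% in these data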;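 also: 0% = DAX-1 cells with DMSO and 100% = cells lacking DAX-1 with DMSO; higher inhibition means more luminescence from relief of DAX-1 repression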
hcDAF12 agonist = H. contortus DAF-12 activation, primary screen; HEK293 hcDAF-12 lit1-tk-luc reporter, luminescence; 0% DMSO, 100% Δ7-dafachronic acid; activation, % at 6.8 µM; hit rate 1.4% among 370,000;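 active = activation above the mean of all tested compounds plus 3 SD, cut at about 5.5% in these data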;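 also: 100% = response to 3 µM Δ7-dafachronic acid high control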
FXN GAA850 act = activators of GAA850 frataxin (FXN) promoter; HEK293 lucGAA850 FXN promoter luciferase reporter, 24 h; percent of 10 µM SAHA response; activation, % at 6 µM; hit rate 0.56% among 360,000;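 active = activation above the average of all compounds screened plus 3 SD, cutoff fixed separately per campaign, cut at about 7.5% in these data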;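 also: 0% = DMSO wells and 100% = 10 µM SAHA wells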
DAX1 inh-2 = inhibitors of human orphan nuclear receptor DAX1 (NR0B1); inhibition, % at 6.75 µM; P51843; hit rate 0.99% among 340,000; HEK293 Gal4-DAX1 luciferase reporter, luminescence;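 active = inhibition above the mean over all tested compounds plus 3 SD, cut at about 4.2% in these data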;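 also: 0% = DAX1-transfected cells with DMSO and 100% = empty-vector control cells with DMSO; inhibition shows as a rise in luminescence from relieved DAX1 repression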
Target sequence (P51843 207-470 limits assumed): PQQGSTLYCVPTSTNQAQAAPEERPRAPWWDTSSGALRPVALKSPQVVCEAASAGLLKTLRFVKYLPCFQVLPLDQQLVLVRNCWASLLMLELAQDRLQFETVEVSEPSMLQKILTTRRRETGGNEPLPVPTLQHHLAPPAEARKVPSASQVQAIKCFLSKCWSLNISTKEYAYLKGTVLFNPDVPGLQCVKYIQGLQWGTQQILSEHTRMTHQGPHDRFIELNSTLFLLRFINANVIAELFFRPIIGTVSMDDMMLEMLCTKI
hgDAF12 agonist = activates the H. glycines DAF-12 receptor ligand-binding domain; HEK293 GAL4-hgDAF12 UAS-luciferase reporter, agonist luminescence; normalized to butyrate control; activation, % at 6.8 µM; hit rate 1.8% among 370,000; AID 687014;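 active = activation above a cutoff set at the mean of all screened compounds plus 3 SD, cut at about 10% in these data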;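 also: 0% = DMSO wells and 100% = sodium butyrate wells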
hgDAF12 ag = hgDAF-12 agonism, confirmation assay; HEK293 GAL4-hgDAF12 luciferase reporter, agonist mode; percent of butyrate response; shares compounds with hgDAF12 agonist; AID 743050; activation, % at 6.8 µM; hit rate 80% among 3,300;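 active = mean activation over triplicate wells above the hit cutoff derived from the earlier primary screen, cut at about 11% in these data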;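 also: 0% = DMSO low control and 100% = 2 mM sodium butyrate high control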
LXR ag 2 = LXR-beta agonism as DAF-12 counter-screen; activation, % at 6.8 µM; HEK293 Gal4-LXR luciferase reporter, 24 h; shares compounds with hgDAF12 agonist; 3,300 tested, under 10 active;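 active = mean activation of the triplicate above a set limit carried over from the primary screen, none filed active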
* marks the source's active call; other numbers are inactive results; x = not tested or not shown. A selection: hits, their analogues and other compounds. The true share with any hit is near 4.5%.

SMILES	ssDAF-12 act	DAX1 inh-1	hcDAF12 agonist	FXN GAA850 act	DAX1 inh-2	hgDAF12 agonist	hgDAF12 ag	LXR ag 2
COc1ccc(O)c(C2=Nc3ccccc3N=C(c3cccs3)C2)c1	0.0	0.9	1.5	3.7	-0.3	6.8	x	x
Cc1ccc(C(=O)Nc2nnc(C)s2)cc1	-0.1	4.3*	5.6	5.4	x	15.9*	12.1*	0.5
NNC(=O)CCc1c[nH]c2ccccc12	-1.2	-0.3	-1.0	-1.0	1.1	0.7	x	x
Cc1ccc(NC(=O)c2ccc(Cl)c(N3C(=O)C=CC3=O)c2)cc1	0.5	3.8*	3.4	5.9	2.6	13.5*	-0.1	0.0
Cc1ncc(CO)c(CNc2ccc(-c3nc4ccccc4[nH]3)cc2)c1O	-0.8	1.9	1.5	5.9	1.0	15.8*	13.3*	0.6
Cc1ccc(C2=N/C(=C\N3CCCCC3)C(=O)O2)cc1	-0.1	2.1	6.4*	5.1	2.9	14.3*	8.7	0.8
CC(C)C[C@H]1CN=C(Nc2ccccc2)N1CC1CCCC1	-0.9	-0.2	-0.8	-0.4	0.3	-2.8	x	x
CCOC(=O)[C@]12CCCC3=C1N(CCC3)C(=O)[C@@H](CC(=O)NCCC(C)C)C2	-1.3	0.1	-2.5	x	x	1.1	x	x
Cc1ccc(NC(=O)[C@H]2CC(=O)O[C@@H]2c2ccccc2)cc1C	-0.1	0.2	1.6	x	x	3.0	x	x
Nc1nc2ccccc2[nH]1	-0.6	0.1	-1.3	1.8	0.7	-0.2	x	x
C/C(=N\Nc1ccc([N+](=O)[O-])cc1)c1ccco1	-0.3	0.8	3.3	6.5	4.8*	14.5*	14.6*	0.6
COc1cccc(CN(C)C(=O)Cc2c[nH]c3ccccc23)c1OC	-0.1	-0.5	-0.8	-1.7	0.5	-0.7	x	x
Cc1ccnc(N=Cc2nc(-c3ccccc3Br)oc2O)c1	0.6	2.5	-0.2	4.7	0.0	15.3*	6.1	0.3
Cc1ccc(NC2=Nc3ccccc3CC2)cc1	0.8	2.2	6.3*	4.9	-0.5	13.7*	17.2*	1.2
O=S1(=O)CC(N2CCCC2)CN1 (configuration not stated)	-1.9	0.0	0.0	x	x	-1.5	x	x
CN(C)C=Nc1ccc(Cn2cnc3nc4ccc(Cl)cc4cc3c2=O)cc1	-0.3	0.9	4.5	x	x	2.4	x	x
Nc1ccccc1NC(=O)c1ccccc1	-1.0	4.3*	2.1	4.3	7.4*	27.0*	50.9*	0.2
CCOc1ccc2nc(NC(=O)COC)sc2c1	0.9	4.5*	2.2	7.3	0.2	14.2*	16.5*	0.8
Cc1ccc(-c2nn(-c3ccccc3)cc2/C=N/NC(=O)c2ccc(Br)o2)cc1	-0.7	0.9	3.1	1.8	1.0	1.0	x	x
CC(C)N(Cc1nccn1C)C(=O)CCc1nnc(CCCc2ccccc2)o1	0.3	1.1	3.6	3.1	0.8	14.4*	10.2	0.3
O=C(Nc1ccc2c(c1)OCO2)OC1CCC12CCCCC2 (configuration not stated)	-0.4	2.6	0.0	x	x	15.4*	13.4*	0.4
Cc1cccc(C2=NN(c3ccc(Br)cc3)[C@@H](C(=O)N3CCOC3=O)[C@@H]2c2ccccc2)c1	x	x	x	-1.1	0.3	x	x	x
CC(=O)Nc1ccc(/C(N=Nc2ccccc2)=N/N=C(N)N)cc1	1.6*	3.3	5.1	-0.3	4.5*	13.4*	16.1*	0.6
CCC(=O)Nc1ccccc1C(=O)OCC(=O)c1ccccc1	1.3*	3.7*	-2.2	0.8	3.8	16.4*	17.3*	0.7
COc1cc(=O)oc(C=O)c1C	-0.3	-0.3	-3.0	x	x	2.7	x	x

Screening results deposited in PubChem by The Scripps Research Institute Molecular Screening Center.
